# Measured values published in PubChem BioAssay (NCATS).
# Inconclusive results are not listed. Activity calls are given as the source filed them. Unless noted, the call rests on the fitted dose curve; in most records, active means well fitted curve in the direction sought with a large enough effect; inconclusive means small, poorly fitted or top-dose-only effect, or another doubt; inactive means no such curve, though single readings can be large; an effect the other way counts as inactive or inconclusive.
# How the values were obtained:
# [1] = biological target: Cytochrome P450 2C19 (Homo sapiens) (UniProt P33261); assay: qHTS for inhibitors of CYP2C19 against the NCATS DSHEA and TCM libraries (AID 1919974);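 further: luminescence from luciferin released by CYP2C19 oxidation of a pro-luciferin substrate; on the % scale 0 is the no-effect control and ±100 the full control effect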
# Cytochrome P450 2C19 (Homo sapiens), sequence (P33261 whole entry, looked up, canonical isoform): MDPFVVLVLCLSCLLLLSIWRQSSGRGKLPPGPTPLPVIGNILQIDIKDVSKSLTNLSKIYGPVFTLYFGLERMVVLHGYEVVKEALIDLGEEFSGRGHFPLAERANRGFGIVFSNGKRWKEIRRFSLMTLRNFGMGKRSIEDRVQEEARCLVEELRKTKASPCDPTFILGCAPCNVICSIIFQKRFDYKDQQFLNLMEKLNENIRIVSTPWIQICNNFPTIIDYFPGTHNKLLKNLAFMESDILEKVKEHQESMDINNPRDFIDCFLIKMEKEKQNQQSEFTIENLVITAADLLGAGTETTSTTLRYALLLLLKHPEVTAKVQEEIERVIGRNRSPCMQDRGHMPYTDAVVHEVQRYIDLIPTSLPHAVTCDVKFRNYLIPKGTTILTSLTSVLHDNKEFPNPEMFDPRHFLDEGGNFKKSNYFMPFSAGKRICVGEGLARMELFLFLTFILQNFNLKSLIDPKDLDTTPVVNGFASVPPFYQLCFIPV
# In short: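 Isoform-specific enzyme and substrate levels; enzyme-free wells as background. Reaction: 1x NADPH regenerating system, 30-45 min, room temperature, shielded from light; luminescent detection reagent added, 30 min.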
# [2] = KB-3-1 P-gp reporter qHTS against the NCATS DSHEA and TCM libraries (AID 1919975); further: 0% is about no effect
# In short: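 KB-3-1 parental line, 1536-well qHTS: cells seeded, ~4 h attachment, pintool compound addition, ~72 h at 37C, then CellTiter-Glo, 30 min RT, luminescence. Concentration-response format.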
# [3] = biological target: Cytochrome P450 1A2 (Homo sapiens) (UniProt P05177); assay: qHTS for inhibitors of CYPIA2 against the NCATS DSHEA and TCM libraries (AID 1919976);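 further: light from luciferin formed by CYP1A2 from a pro-luciferin substrate; on the % scale 0 is the no-effect control and ±100 the full control effect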
# Cytochrome P450 1A2 (Homo sapiens), sequence (P05177 whole entry, looked up): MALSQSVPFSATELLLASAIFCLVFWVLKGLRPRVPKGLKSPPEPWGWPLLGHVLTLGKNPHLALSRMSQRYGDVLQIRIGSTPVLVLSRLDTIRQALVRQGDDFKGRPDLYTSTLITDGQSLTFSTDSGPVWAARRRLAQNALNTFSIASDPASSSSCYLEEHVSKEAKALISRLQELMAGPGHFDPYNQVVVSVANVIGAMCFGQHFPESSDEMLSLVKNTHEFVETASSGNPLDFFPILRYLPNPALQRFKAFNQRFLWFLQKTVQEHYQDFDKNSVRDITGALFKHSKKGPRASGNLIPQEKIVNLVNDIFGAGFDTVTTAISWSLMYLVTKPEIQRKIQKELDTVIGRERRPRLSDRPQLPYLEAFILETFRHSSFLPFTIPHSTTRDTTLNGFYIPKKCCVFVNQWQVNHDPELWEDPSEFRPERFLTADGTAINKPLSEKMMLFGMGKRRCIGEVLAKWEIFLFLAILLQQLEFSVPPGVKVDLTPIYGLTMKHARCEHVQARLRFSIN
# In short: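 Furafylline served as the plate control. Compounds met CYP1A2 and pro-luciferin substrate 15 min before NADPH regeneration solution (1x) was added; after 30-45 min at RT, P450-Glo reagent was added for 30 min and luminescence was measured.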
# [4] = qHTS Counterscreen for compound interference against the NCATS DSHEA and TCM libraries (AID 1919978); details: firefly luciferase detection reagent interference, luminescence;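 further: compounds preincubated with 1 µM D-luciferin or buffer before detection reagent; % of control where 0% means no effect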
# In short: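 Compounds, titrated from 19.5 nM to 39.8 uM final, were pinned onto 1 uM D-luciferin or plain 100 mM potassium phosphate. After 15 min at room temperature, luciferin detection reagent was added for 30 min before the luminescence read.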
# [5] = Dual reporter qHTS for agonist of Pregnane X Receptor (hPXR) against the NCATS DSHEA and TCM libraries: Fluorescence readout (AID 1920058); further: potency means the concentration at half of the fitted maximal effect
# In short: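 In this qHTS counter-read, reporter-bearing HepG2 cells in charcoal-stripped serum received substances for approximately 24 h before viability was assessed fluorometrically with CellTiter-Fluor.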
# [6] = biological target: Nuclear receptor subfamily 1 group I member 2 (Homo sapiens) (UniProt O75469); assay: Dual reporter qHTS for agonist of Pregnane X Receptor (hPXR) against the NCATS DSHEA and TCM libraries: Luminescence readout (AID 1920059); further: potency means the concentration at half of the fitted maximal effect
# Nuclear receptor subfamily 1 group I member 2 (Homo sapiens), sequence (O75469 whole entry, looked up): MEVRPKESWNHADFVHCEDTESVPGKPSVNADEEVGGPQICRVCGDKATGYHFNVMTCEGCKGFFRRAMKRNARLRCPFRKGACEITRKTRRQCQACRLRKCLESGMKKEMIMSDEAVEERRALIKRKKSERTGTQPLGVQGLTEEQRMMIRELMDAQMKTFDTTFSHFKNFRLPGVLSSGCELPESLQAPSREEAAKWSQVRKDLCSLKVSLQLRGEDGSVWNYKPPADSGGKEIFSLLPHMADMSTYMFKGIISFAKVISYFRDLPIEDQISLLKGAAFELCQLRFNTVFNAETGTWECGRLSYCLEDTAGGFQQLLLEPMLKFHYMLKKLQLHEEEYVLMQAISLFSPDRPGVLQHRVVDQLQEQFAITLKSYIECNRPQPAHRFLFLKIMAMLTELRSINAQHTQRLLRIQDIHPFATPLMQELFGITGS
# In short: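 Luminescent PXR reporter read (ONE-Glo) after a CellTiter-Fluor viability read, following 24 h, 37C treatment of HepG2 cells stably carrying hPXR-Luc.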
# [7] = biological target: Nuclear receptor subfamily 1 group I member 2 (Homo sapiens) (UniProt O75469); assay: Dual reporter qHTS for antagonist of Pregnane X Receptor (hPXR) against the NCATS DSHEA and TCM libraries: Luminescence Readout (AID 1920060);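 further: HepG2 cells carrying hPXR luciferase reporter stimulated with rifampicin at 2 µM; 0% is about no effect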
# In short: (§1)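 HepG2 hPXR-Luc, 2000 cells/well, charcoal-stripped FBS medium; 5 h attach; RIF 2 uM final; 24 h 37C/5% CO2; CellTiter-Fluor 1 h, fluor 405/540; ONE-Glo 30 min RT, lum.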
# [8] = Dual reporter qHTS for antagonist of Pregnane X Receptor (hPXR) against the NCATS DSHEA and TCM libraries: Fluorescence Readout (AID 1920061); further: 0% is about no effect
# In short: as §1
# [9] = qHTS for identification of novel therapeutic agents for treatment of microphthalmiaassociated transcription factor (MiT) renal cell carcinoma (RCC) (AID 1963991); details: CellTiter-Glo, 48 h, stronger effect = lower value;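 further: curves scaled with 100% = DMSO viability and 0% = empty wells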
# In short: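 UOK109/UOK124/UOK145 (TFE3 fusions, three partners); 500 cells/well; MIPE v4.0, 1912 cpds, 11 conc.; 48 h, 37 C; CellTiter-Glo, 15 min RT; lum. Norm.: DMSO 100%, empty 0%.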
# [10] = qHTS drug screen for cell cycle checkpoint inhibitors in PARPi-resistant BRCA-mutant ovarian cancer cell lines. (AID 1963452; calls by dose curve); details: PEO1/OlaR viability, CellTiter-Glo luminescence, 96 h, stronger effect = lower value
# In short: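 PEO1, PEO4 and PEO1/OlaR ovarian cancer cells, 600 per well, exposed 96 h at 37C to a dilution series. Viability read by CellTiter-Glo luminescence, normalized to DMSO and empty wells; activity summarized as Z-AUC.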
# [11] = qHTS profiling for inhibitors of Plasmodium falciparum proliferation (AID 504749);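 further: 0% = DMSO vehicle and full inhibition = artemisinin control; nearly all actives have a fitted effect of over 60% in size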; details: P. falciparum in erythrocytes, SYBR Green DNA, 72 h, at 28.7 µM (top of the series)
# In short: (§2)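 In a 72 h erythrocytic culture (37 C, humidified, 5% CO2) at 2.5% hematocrit and 0.3% starting parasitemia, compounds were tested; SYBR Green I in detergent lysis buffer stained parasite DNA overnight.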
# 3D7 = assay: as above; details: P. falciparum in erythrocytes, SYBR Green DNA, 72 h; series mostly up to 28.7 µM
# In short: as §2
# AA1029 = assay: as above; details: P. falciparum in erythrocytes, SYBR Green DNA, 72 h; series mostly up to 28.7 µM
# In short: as §2
# AS120 = assay: as above; details: P. falciparum in erythrocytes, SYBR Green DNA, 72 h; series mostly up to 28.7 µM
# In short: as §2
# ATS189 = assay: as above; details: P. falciparum in erythrocytes, SYBR Green DNA, 72 h; series mostly up to 28.7 µM
# In short: as §2
# ATS95 = assay: as above; details: P. falciparum in erythrocytes, SYBR Green DNA, 72 h; series mostly up to 28.7 µM
# In short: as §2
# C2A = assay: as above; details: P. falciparum in erythrocytes, SYBR Green DNA, 72 h; series mostly up to 28.7 µM
# In short: as §2
# CP185 = assay: as above; details: P. falciparum in erythrocytes, SYBR Green DNA, 72 h; series mostly up to 28.7 µM
# In short: as §2
# [12] = TFE3-RCC UOK109 viability, measured here: UOK109 Z-AUC
# [13] = TFE3-RCC viability, measured here: UOK124 Z-AUC
# [14] = TFE3-RCC viability, measured here: UOK145 Z-AUC
# [15] = measured here: PEO1 parental Z-AUC
compound,measurement,setting,value
OC[C@H]1O[C@@H](OCCc2ccc(O)cc2)[C@H](O)[C@@H](O)[C@H]1O,Potency,[1],inactive
same,outcome,[2],inactive
same,outcome,[3],inactive
same,max response,[4],1.11% (inactive)
same,Potency,[5],inactive
same,Potency,[6],inactive
same,outcome,[7],inactive
same,outcome,[8],inactive
same,z-score,[9]; [12],0.167
same,z-score,[9]; [13],0.0834
same,z-score,[9]; [14],-0.171
CC(C)(CO)[C@@H](O)C(=O)NCCC(=O)O,outcome,[2],inactive
same,max response,[4],-1.56% (inactive)
same,Potency,[5],inactive
same,Potency,[6],11.2 µM (active)
same,outcome,[7],inactive
same,outcome,[8],inactive
same,Z-AUC,[10],-0.0324 (inactive)
same,Z-AUC,[10]; [15],0.0769
same,Z-AUC,[10]; measured here: PEO4 Z-AUC,0.104
same,z-score,[9]; [12],1.12
same,z-score,[9]; [13],0.429
same,z-score,[9]; [14],-0.0311
Cc1cc2nc3c(=O)[nH]c(=O)nc-3n(CC(O)C(O)C(O)CO)c2cc1C (centres undefined),outcome,[2],inactive
same,max response,[4],1.01% (inactive)
same,Potency,[5],28.2 µM (active)
same,Potency,[6],inactive
same,outcome,[7],inactive
same,outcome,[8],inactive
same,Z-AUC,[10],-0.035 (inactive)
same,Z-AUC,[10]; [15],0.9
same,Z-AUC,[10]; measured here: PEO4 Z-AUC,1
same,z-score,[9]; [12],1.42
same,z-score,[9]; [13],0.421
same,z-score,[9]; [14],0.538
same,"activity, negative = inhibition",[11]; parasite line A,-17.3% (inactive)
same,"activity, negative = inhibition",[11]; parasite line B,-10.6% (inactive)
same,Potency,3D7,inactive
same,Potency,AA1029,inactive
same,Potency,AS120,inactive
same,Potency,ATS189,inactive
same,Potency,ATS95,inactive
same,Potency,C2A,inactive
same,outcome,CP185,inactive
CC(C)CNc1ccnc(NCc2csc(-c3ccccc3)n2)n1,Z-AUC,[10],-1 (inactive)
same,Z-AUC,[10]; [15],-0.906
same,Z-AUC,[10]; measured here: PEO4 Z-AUC,-0.83
O=C(O)CCNc1cc(N2CCc3ccccc3CC2)nc(-c2ccccn2)n1,Z-AUC,[10],0.743 (inactive)
same,Z-AUC,[10]; [15],0.477
same,Z-AUC,[10]; measured here: PEO4 Z-AUC,0.175
CN(C)CCOc1cc(-c2cn[nH]c2)ccc1NC(=O)C1COc2ccccc2O1 (centres undefined),Z-AUC,[10],1.15 (inactive)
same,Z-AUC,[10]; [15],0.743
same,Z-AUC,[10]; measured here: PEO4 Z-AUC,1.03
Cc1cnc(Nc2cccc(CN3CCOCC3)c2)nc1Nc1cccc(S(=O)(=O)NC(C)(C)C)c1,Z-AUC,[10],-1.13 (inactive)
same,Z-AUC,[10]; [15],-0.892
same,Z-AUC,[10]; measured here: PEO4 Z-AUC,-1.26
O=S(=O)(O)c1ccc2cc(N=Nc3cc(S(=O)(=O)O)c4cccnc4c3O)ccc2c1,Z-AUC,[10],0.327 (inactive)
same,Z-AUC,[10]; [15],-0.476
same,Z-AUC,[10]; measured here: PEO4 Z-AUC,0.158
CC1(COc2ccc3c(c2)ncn3-c2ccc3cccc(N4CCC(N)CC4)c3n2)COC1,Z-AUC,[10],0.496 (inactive)
same,Z-AUC,[10]; [15],-0.0934
same,Z-AUC,[10]; measured here: PEO4 Z-AUC,-0.193
O=C(O)CCC=CCC[C@@H]1[C@H](N2CCCCC2)[C@@H](O)C[C@@H]1OCc1ccc(-c2ccccc2)cc1,Z-AUC,[10],0.918 (inactive)
same,Z-AUC,[10]; [15],-0.0252
same,Z-AUC,[10]; measured here: PEO4 Z-AUC,0.219
CCC(=O)NCC[C@@H]1CCc2ccc3c(c21)CCO3,Z-AUC,[10],-0.993 (inactive)
same,Z-AUC,[10]; [15],1.01
same,Z-AUC,[10]; measured here: PEO4 Z-AUC,0.501
O=C(Nc1ccc(OC(F)(F)F)cc1)c1sccc1NCc1ccnc2ccccc12,Z-AUC,[10],0.246 (inactive)
same,Z-AUC,[10]; [15],-0.378
same,Z-AUC,[10]; measured here: PEO4 Z-AUC,-0.233
CCN1CCC(n2cc(CNc3cc(Cl)c4ncc(C#N)c(Nc5ccc(F)c(Cl)c5)c4c3)nn2)CC1,Z-AUC,[10],-1.28 (inactive)
same,Z-AUC,[10]; [15],-0.754
same,Z-AUC,[10]; measured here: PEO4 Z-AUC,-1.71
CN(C)N=Nc1nc[nH]c1C(N)=O,Z-AUC,[10],1.39 (inactive)
same,Z-AUC,[10]; [15],0.491
same,Z-AUC,[10]; measured here: PEO4 Z-AUC,0.792
CCCCC(C)(C)[C@H](O)C=C[C@H]1[C@H](O)CC(=O)[C@H]1CC=CCCCC(=O)O,Z-AUC,[10],0.66 (inactive)
same,Z-AUC,[10]; [15],0.266
same,Z-AUC,[10]; measured here: PEO4 Z-AUC,0.726
NC1(C(=O)N[C@@H](CCO)c2ccc(Cl)cc2)CCN(c2ncnc3[nH]ccc23)CC1,Z-AUC,[10],-0.465 (inactive)
same,Z-AUC,[10]; [15],0.588
same,Z-AUC,[10]; measured here: PEO4 Z-AUC,0.532
Cc1cnc(-c2cc(N3CCN(C(=O)CCS(C)(=O)=O)CC3)ncc2Cl)c(C)c1,Z-AUC,[10],0.449 (inactive)
same,Z-AUC,[10]; [15],1.67
same,Z-AUC,[10]; measured here: PEO4 Z-AUC,1.63
COC(=O)[C@H](c1ccccc1Cl)N1CCc2sccc2C1,Z-AUC,[10],1.43 (inactive)
same,Z-AUC,[10]; [15],1.15
same,Z-AUC,[10]; measured here: PEO4 Z-AUC,0.952
Cn1cnc(-c2cc3nccc(Oc4ccc(NC(=S)NC(=O)Cc5ccccc5)cc4F)c3s2)c1,Z-AUC,[10],-0.0485 (inactive)
same,Z-AUC,[10]; [15],0.327
same,Z-AUC,[10]; measured here: PEO4 Z-AUC,0.301
Cc1cc(C(C)Nc2ccccc2)c2nc(N3CCOCC3)cc(=O)n2c1 (centres undefined),Z-AUC,[10],0.744 (inactive)
same,Z-AUC,[10]; [15],1.25
same,Z-AUC,[10]; measured here: PEO4 Z-AUC,1.25
C[C@]12CC[C@@H]3c4ccc(O)cc4CC[C@H]3[C@H]1[C@@H](O)[C@@H](O)[C@H]2O,Z-AUC,[10],1 (inactive)
same,Z-AUC,[10]; [15],0.841
same,Z-AUC,[10]; measured here: PEO4 Z-AUC,0.542
c1ccc(-c2oc3ncnc(NC[C@@H]4CCCO4)c3c2-c2ccccc2)cc1,Z-AUC,[10],-1.81 (inactive)
same,Z-AUC,[10]; [15],-0.438
same,Z-AUC,[10]; measured here: PEO4 Z-AUC,-1.2
CCN(CC)CCCCNc1nc2cc(Cl)c(Cl)cc2nc1-c1ccc(-c2cccs2)s1,Z-AUC,[10],2.01 (inactive)
same,Z-AUC,[10]; [15],0.897
same,Z-AUC,[10]; measured here: PEO4 Z-AUC,0.59
